Activity calls are given as the source filed them.
How the values were obtained:
[1] = tested on: Plasmodium falciparum Sir2 (PF13_0152, Sir2A); test: Plasmodium falciparum Sir2A binding compounds – biochemical, small-molecule microarray, 635 nm fluorescence, primary screen (AID 1098); conditions: fluorescence 635 nm, higher = more signal;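 note: score merges spot fluorescence intensity with its signal-to-noise ratio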
[2] = probe aDKK1 binding to arrayed compounds – biochemical, biotinylated probe, 635/667 nm fluorescence, primary screen (AID 1099); conditions: small-molecule microarray, higher = more signal;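 note: score merges 667nm spot fluorescence with signal to noise across triplicate slides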
[3] = probe aCHRDL2 binding to arrayed compounds – biochemical, biotinylated probe, 635/667 nm fluorescence, primary screen (AID 1100); conditions: small-molecule microarray, higher = more signal
[4] = change in splice reporter luminescence, either direction, cell-based, HEK293, spliceosome inhibition project, primary screen (AID 1101); conditions: HEK293 splicing luciferase reporter, 24 h, higher = more signal, called active from +8 up or from −8 down;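 note: HEK293 cells carrying a splicing-competent luciferase reporter gene; test concentration not given here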
[5] = target: Fibroblast growth factor 10 (Homo sapiens) (UniProt O15520); test: compounds binding fibroblast growth factor 10 – biochemical, small-molecule microarray, 635 nm fluorescence, primary screen (AID 1102); conditions: FGF10 binding, fluorescence 635 nm, higher = more signal
[6] = tested on: glycogen synthase kinase-3 (GSK3A per assay name; protocol says GSK3B); test: compounds binding glycogen synthase kinase-3 – biochemical, small-molecule microarray, 635 nm fluorescence, GSK3A, primary screen (AID 1103); conditions: fluorescence 635 nm, higher = more signal; note: the record names both GSK3A and GSK3B
[7] = target: Epidermal growth factor receptor (Homo sapiens) (UniProt P00533); test: compounds binding epidermal growth factor receptor – biochemical, small-molecule microarray, 635 nm fluorescence, primary screen (AID 1104); conditions: EGFR binding, higher = more signal;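 note: score merges 667 nm emission intensity with spot signal to noise over triplicate slides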
[8] = target: Follistatin-related protein 3 (Homo sapiens) (UniProt O95633); test: compounds binding follistatin-related protein 3 – biochemical, small-molecule microarray, 635 nm fluorescence, primary screen (AID 1105); conditions: FSTL3 binding, higher = more signal;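 note: score merges emission near 667 nm and signal to noise per printed spot across three slides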
[9] = target: Dickkopf-related protein 1 (Homo sapiens) (UniProt O94907); test: small molecules binding DKK1 protein – biochemical, small-molecule microarray, 635 nm fluorescence scan, primary screen (AID 1106); conditions: higher = more signal;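 note: score merges emission near 667 nm with signal to noise over three replicate slides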
[10] = tested on: Inhibin beta A chain (activin A); test: small molecules binding activin A – biochemical, small-molecule microarray, 635 nm fluorescence scan, primary screen (AID 1107); conditions: INHBA, higher = more signal;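 note: mouse activin A protein probed at 4.33 µg/mL on printed slides; score merges bound-protein fluorescence near 667 nm with spot signal-to-noise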
[11] = tested on: Human papillomavirus type 1a protein E7 (residues 44-93); test: small molecules binding HPV E7 44-93 – biochemical, small-molecule microarray, residues 44-93, 635 nm fluorescence, primary screen (AID 1108); conditions: fluorescence 635 nm, higher = more signal;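 note: E7 fragment applied at 1 µg/mL in TBST for 1 h at 4 C; score combines spot fluorescence with its signal to noise ratio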
[12] = hepatitis C replication reporter changes, two-sided – Huh7 cells, luciferase reporter, HCV replication inhibitor project, primary screen (AID 1109); conditions: Huh7 HCV replicon luciferase reporter, 48 h; higher = more signal;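 note: huh7 hepatoma cells harbouring a luciferase neomycin HCV replicon reporter; luciferase luminescence as measure of HCV replicon replication; test concentration not given here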
[13] = target: Left-right determination factor 2 (Homo sapiens) (UniProt O00292); test: small molecules binding LEFTY2 protein – biochemical, small-molecule microarray, 635 nm fluorescence scan, primary screen (AID 1110); conditions: higher = more signal
[14] = target: Calmodulin-1 (Homo sapiens) (UniProt P0DP23); test: small molecules binding calmodulin-1 with EGTA – biochemical, small-molecule microarray, Cy5-labelled CALM1, profiling panel (AID 1111); conditions: Cy5-CALM1 binding fluorescence, higher = more signal;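 note: labelled calmodulin applied in Tris saline Tween buffer holding calcium plus EGTA and DTT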
[15] = target: Calmodulin-1 (Homo sapiens) (UniProt P0DP23); test: small molecules binding Ca-loaded calmodulin-1 – biochemical, small-molecule microarray, Cy5-labelled CALM1, plus calcium, artefact control for SMM control-protein annotation, profiling panel (AID 1112); conditions: Cy5-CALM1 binding fluorescence, higher = more signal;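 note: score merges spot fluorescence with signal to noise from triplicate slides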
[16] = probe aWnt5a binding to arrayed compounds – biochemical, biotinylated probe, 635/667 nm fluorescence, primary screen (AID 1113); conditions: small-molecule microarray, higher = more signal;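 note: score merges 667 nm fluorescence intensity with signal-to-noise per printed feature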
[17] = probe aShh binding to arrayed compounds – biochemical, biotinylated probe, 635/667 nm fluorescence, primary screen (AID 1114); conditions: small-molecule microarray, higher = more signal;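 note: probe is biotin-labelled aShh protein from a stem cell growth factor screen; measures binding of labelled protein to compounds printed on the slide; score merges feature fluorescence at 667 nm with signal-to-noise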
[18] = probe aNog binding to arrayed compounds – biochemical, biotinylated probe, 635/667 nm fluorescence, primary screen (AID 1115); conditions: small-molecule microarray, higher = more signal;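 note: probe is biotinylated aNog protein used at 0.15 µg/mL for 1 h at 4 C; z-score combines 667 nm fluorescence of each spot with its signal to noise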
[19] = target: Torsin-1A-interacting protein 1 (Homo sapiens) (UniProt Q5JTV8); test: compound microarray binding of lysate hLAP1 – cell lysate, small-molecule microarray, COS7 lysate, 635/667 nm fluorescence, primary screen (AID 1116); conditions: 635 nm fluorescence, higher = more signal
[20] = target: Alpha-bungarotoxin (Bungarus multicinctus) (UniProt P60615); test: compounds binding labelled alpha-BTX control protein – biochemical, small-molecule microarray, Alexa647 label, 635/667 nm fluorescence, artefact control for SMM control protein annotation, profiling panel (AID 1117); conditions: alpha-BTX-A647 binding fluorescence, higher = more signal
Sequence of Alpha-bungarotoxin (Bungarus multicinctus) (P60615 whole entry, looked up): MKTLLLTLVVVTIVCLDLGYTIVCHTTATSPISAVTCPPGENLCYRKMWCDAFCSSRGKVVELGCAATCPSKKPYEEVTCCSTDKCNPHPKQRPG

Sequence of Epidermal growth factor receptor (Homo sapiens) (P00533 whole entry, looked up): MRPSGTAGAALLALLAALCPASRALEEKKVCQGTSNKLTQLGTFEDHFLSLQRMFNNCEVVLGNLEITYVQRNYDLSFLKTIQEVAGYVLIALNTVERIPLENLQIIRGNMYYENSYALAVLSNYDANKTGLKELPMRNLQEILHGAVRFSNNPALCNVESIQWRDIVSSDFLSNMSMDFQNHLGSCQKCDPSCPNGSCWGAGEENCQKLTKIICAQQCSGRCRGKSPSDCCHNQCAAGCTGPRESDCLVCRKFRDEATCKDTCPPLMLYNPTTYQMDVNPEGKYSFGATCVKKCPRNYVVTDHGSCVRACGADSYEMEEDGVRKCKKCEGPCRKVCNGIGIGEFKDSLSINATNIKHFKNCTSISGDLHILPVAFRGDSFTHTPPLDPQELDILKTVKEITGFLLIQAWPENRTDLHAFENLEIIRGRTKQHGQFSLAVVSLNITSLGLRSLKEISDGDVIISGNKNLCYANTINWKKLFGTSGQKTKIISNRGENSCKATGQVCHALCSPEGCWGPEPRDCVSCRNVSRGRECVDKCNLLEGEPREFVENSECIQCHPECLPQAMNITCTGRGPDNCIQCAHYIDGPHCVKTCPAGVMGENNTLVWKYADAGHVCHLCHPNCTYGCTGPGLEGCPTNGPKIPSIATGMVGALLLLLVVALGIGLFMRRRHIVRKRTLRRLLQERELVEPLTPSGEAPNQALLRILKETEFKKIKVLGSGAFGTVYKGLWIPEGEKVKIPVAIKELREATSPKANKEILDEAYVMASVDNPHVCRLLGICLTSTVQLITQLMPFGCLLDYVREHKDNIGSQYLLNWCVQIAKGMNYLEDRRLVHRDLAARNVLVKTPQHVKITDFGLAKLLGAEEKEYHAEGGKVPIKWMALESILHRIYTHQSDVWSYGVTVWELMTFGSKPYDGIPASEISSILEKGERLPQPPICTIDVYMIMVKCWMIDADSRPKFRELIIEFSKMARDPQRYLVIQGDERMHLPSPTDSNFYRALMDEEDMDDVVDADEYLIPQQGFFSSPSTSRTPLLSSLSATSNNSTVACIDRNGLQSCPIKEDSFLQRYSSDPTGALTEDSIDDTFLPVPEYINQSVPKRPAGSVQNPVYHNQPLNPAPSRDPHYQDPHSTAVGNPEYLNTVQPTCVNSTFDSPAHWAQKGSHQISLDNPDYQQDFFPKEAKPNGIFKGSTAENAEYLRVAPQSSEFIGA
Sequence of Torsin-1A-interacting protein 1 (Homo sapiens) (Q5JTV8 whole entry, looked up): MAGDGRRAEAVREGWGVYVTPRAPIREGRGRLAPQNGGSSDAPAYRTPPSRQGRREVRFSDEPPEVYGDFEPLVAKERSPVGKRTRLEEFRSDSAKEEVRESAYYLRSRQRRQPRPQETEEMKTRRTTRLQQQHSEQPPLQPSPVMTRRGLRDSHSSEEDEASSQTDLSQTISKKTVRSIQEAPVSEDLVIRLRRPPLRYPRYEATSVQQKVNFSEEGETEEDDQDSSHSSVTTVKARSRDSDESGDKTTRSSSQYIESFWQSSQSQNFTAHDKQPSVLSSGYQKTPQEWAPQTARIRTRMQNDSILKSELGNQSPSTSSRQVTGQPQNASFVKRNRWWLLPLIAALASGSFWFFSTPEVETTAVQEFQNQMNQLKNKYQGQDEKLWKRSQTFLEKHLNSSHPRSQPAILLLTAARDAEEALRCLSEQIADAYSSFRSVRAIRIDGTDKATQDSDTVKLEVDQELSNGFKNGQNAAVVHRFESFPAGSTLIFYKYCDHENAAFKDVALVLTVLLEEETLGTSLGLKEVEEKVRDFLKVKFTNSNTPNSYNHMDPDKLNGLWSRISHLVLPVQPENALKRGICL
Sequence of Fibroblast growth factor 10 (Homo sapiens) (O15520 whole entry, looked up): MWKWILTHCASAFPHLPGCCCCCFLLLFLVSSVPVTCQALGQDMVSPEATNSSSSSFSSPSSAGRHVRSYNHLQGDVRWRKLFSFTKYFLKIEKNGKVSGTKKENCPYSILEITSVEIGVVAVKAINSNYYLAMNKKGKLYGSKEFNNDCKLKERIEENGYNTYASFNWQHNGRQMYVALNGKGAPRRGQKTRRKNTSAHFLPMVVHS
Sequence of Follistatin-related protein 3 (Homo sapiens) (O95633 whole entry, looked up): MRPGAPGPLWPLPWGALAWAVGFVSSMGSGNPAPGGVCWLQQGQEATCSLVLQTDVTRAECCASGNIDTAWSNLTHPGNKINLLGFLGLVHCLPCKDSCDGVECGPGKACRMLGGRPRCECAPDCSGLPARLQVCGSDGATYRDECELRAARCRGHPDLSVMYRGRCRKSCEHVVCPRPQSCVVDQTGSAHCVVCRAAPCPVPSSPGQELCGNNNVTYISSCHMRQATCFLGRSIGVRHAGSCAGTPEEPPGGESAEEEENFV
Sequence of Left-right determination factor 2 (Homo sapiens) (O00292 whole entry, looked up): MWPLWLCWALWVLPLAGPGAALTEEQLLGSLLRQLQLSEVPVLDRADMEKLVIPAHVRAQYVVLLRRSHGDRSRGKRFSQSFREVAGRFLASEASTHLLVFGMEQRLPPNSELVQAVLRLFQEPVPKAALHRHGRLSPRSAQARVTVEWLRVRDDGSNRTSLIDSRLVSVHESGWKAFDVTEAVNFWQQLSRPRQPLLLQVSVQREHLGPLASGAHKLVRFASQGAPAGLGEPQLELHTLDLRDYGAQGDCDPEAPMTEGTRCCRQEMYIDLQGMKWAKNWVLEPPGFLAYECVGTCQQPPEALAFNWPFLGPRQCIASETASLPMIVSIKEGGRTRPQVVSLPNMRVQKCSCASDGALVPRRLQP
Sequence of Dickkopf-related protein 1 (Homo sapiens) (O94907 whole entry, looked up): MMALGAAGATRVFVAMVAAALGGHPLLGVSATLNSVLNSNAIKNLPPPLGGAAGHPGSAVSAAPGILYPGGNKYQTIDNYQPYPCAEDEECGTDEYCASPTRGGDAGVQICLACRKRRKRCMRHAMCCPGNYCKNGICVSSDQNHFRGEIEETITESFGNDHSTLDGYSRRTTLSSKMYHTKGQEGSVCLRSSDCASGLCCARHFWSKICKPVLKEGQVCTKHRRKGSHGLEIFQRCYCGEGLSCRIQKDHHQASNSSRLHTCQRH

| Structure (SMILES) | composite z-score [1] | composite z-score [2] | composite z-score [3] | z-score [4] | composite z-score [5] | composite z-score [6] | composite z-score [7] | composite z-score [8] | composite z-score [9] | composite z-score [10] | composite z-score [11] | z-score [12] | composite z-score [13] | composite z-score [14] | composite z-score [15] | composite z-score [16] | composite z-score [17] | composite z-score [18] | composite z-score [19] | composite z-score [20] |
| --- | --- | --- | --- | --- | --- | --- | --- | --- | --- | --- | --- | --- | --- | --- | --- | --- | --- | --- | --- | --- |
| Cc1ccc([C@H]2C(C(=O)O)=C[C@@H](C(C)C)N2S(=O)(=O)c2ccc(C)cc2)cc1 | 0.853 | 0.309 | 0.68 | -0.349 (inactive) | 0.265 | 0.914 | -0.206 | -0.103 | -0.329 | 0.479 | 1.39 | 0.58 | -0.448 | 0.995 | 0.237 | 0.0597 | -0.0769 | 0.129 | 0.984 | 0.11 |
| O=C1C[C@@](C(=O)O)(c2ccc([N+](=O)[O-])cc2)[C@@H](c2ccc(CO)cc2I)N1C1CCCCC1 | 1.24 | -0.162 | 0.862 | -2.72 (inactive) | 1.27 | -0.428 | 0.126 | 0.596 | -0.605 | 0.775 | -0.549 | -1.32 | -0.27 | 1.6 | 0.734 | 0.0194 | -0.299 | -0.103 | -0.126 | 1.28 |
| COC(=O)[C@@]1(Cc2ccc(F)cc2)[C@H]2c3cc(C(=O)N4CCCC4)n(CCc4ccc(OC)c(Br)c4)c3C[C@H]2CN1C(=O)c1ccccc1 | 0.972 | 1.55 | 1.52 | -2.23 (inactive) | 0.68 | 1.33 | -0.0295 | 1.22 | -0.813 | 0.475 | 0.543 | -2.69 | 0.179 | 2.7 | 1.29 | 0.155 | 0.627 | 1.11 | 2.7 | 2.38 |
| O=C(CS)NCCCCCNC(=O)[C@H]1C[C@H]2C(=O)N[C@@H](Cc3ccccc3)C(=O)N2[C@H]1c1cccc(OCCO)c1 | 1.4 | 0.185 | 0.373 | 0.101 (inactive) | 1.41 | 1.36 | 0.98 | 1.42 | 1.61 | 0.597 | 0.729 | -0.24 | 1.03 | -0.137 | -0.358 | 0.0388 | -0.153 | -0.259 | 1.12 | 0.656 |
| COCCOC(=O)N1C(=O)[C@@]2(c3cc(C#CCCO)ccc31)[C@H](C(=O)NC[C@H](O)c1ccccc1)[C@H]1C(=O)O[C@H](c3ccccc3)[C@H](c3ccccc3)N1[C@@H]2c1ccc(OCCO)cc1 | 1.24 | 0.112 | 0.169 | -1.33 (inactive) | 0.901 | 1.3 | 0.887 | 1.26 | 0.512 | 0.585 | 1.08 | -0.646 | 0.532 | 1.09 | -0.191 | -0.197 | -0.23 | -0.456 | 0.274 | 0.895 |
| NC(=O)NCC#Cc1ccc2c(c1)[C@]1(C(=O)N2)[C@H](c2ccc(O)cc2)N2[C@H](c3ccccc3)[C@H](c3ccccc3)OC(=O)[C@H]2[C@@H]1C(=O)N1CCN(c2ncccn2)CC1 | 0.681 | 0.337 | 0.372 | -0.0492 (inactive) | 0.602 | -0.398 | -0.232 | -0.483 | -0.122 | 0.862 | 0.237 | -0.762 | 0.158 | 0.301 | 0.476 | -0.13 | -0.349 | 0.789 | 0.811 | 0.772 |
| COc1ccccc1CN1C(=O)c2ccccc2[C@](Cc2ccccc2I)(C(=O)NC2CC2)[C@@H]1c1ccc(CO)cc1 | 1.58 | -0.617 | 0.042 | 0.0417 (inactive) | 1.23 | 1.33 | 0.385 | 1.29 | 0.974 | 0.154 | 1.43 | -1.93 | 0.471 | 0.654 | -0.265 | 0.0704 | 0.242 | -0.354 | 1.69 | 1.38 |
| [N-]=[N+]=Nc1ccccc1[C@@H]1OC(c2ccc(OCCCO)cc2)=N[C@]1(CCS(=O)(=O)c1ccccc1)C(=O)O | 1.25 | 0.541 | 0.54 | -1.27 (inactive) | 1.11 | 1.29 | 0.452 | 1.44 | 0.227 | 1.31 | 1.42 | 0.666 | 0.459 | 1.35 | 0.304 | 0.383 | -0.0146 | -0.0345 | 0.677 | 1.55 |
| COCCCNC(=O)[C@@]1(Sc2ccc(C)cc2)CC(=O)N(Cc2ccccc2)[C@@H]1c1ccc(CO)cc1 | 1.54 | 0.0112 | 0.144 | -0.74 (inactive) | -0.342 | -0.21 | -0.58 | -0.702 | -0.344 | -0.29 | 0.0655 | -1.29 | -0.993 | -0.488 | -0.58 | -0.0221 | -0.0324 | 0.336 | -0.36 | -0.941 |
| O=C1NC(=O)C2C1C=CC(C(O)c1cccs1)N2Nc1ccccn1 (stereo not given) | 0.809 | 0.53 | 0.601 | 0.566 (inactive) | 0.797 | 0.182 | 0.727 | 0.292 | 0.283 | 0.538 | 0.348 | 0.755 | 0.451 | 0.0761 | -0.576 | -0.096 | -0.214 | 0.0516 | 1.32 | 1.19 |
| CO[C@H]1O[C@H](CO)[C@@H](OC(=O)Nc2ccccc2-c2ccccc2)[C@H](OC(=O)Nc2ccccc2-c2ccccc2)[C@H]1OC(=O)Nc1ccccc1-c1ccccc1 | 1.54 | 0.677 | 0.607 | -0.316 (inactive) | 1.4 | 1.35 | 0.197 | 1.36 | 0.289 | 0.628 | 1.05 | -2.43 | 0.591 | 1.08 | -0.588 | 0.0321 | 0.431 | 0.225 | 1.41 | 1.73 |

From PubChem BioAssay
